The values that follow come from PubChem BioAssay (Tox21).

Values without a mark were called inactive. Active and inactive are the calls of the source. Calls come from the whole dose curve; as a rule, active = well fitted curve in the direction sought with a large enough effect in the repeat runs; inconclusive = weak or mixed curves; inactive = flat fitted curve, though single readings scatter.
% is set by controls: 0 for no effect and ±100 for the full control effect.

The assay in a line: qHTS assay to test for compound auto fluorescence at 535 nm (green) in HEK293 cells (AID 720680). The settings on record: green autofluorescence 485/535 nm; series mostly up to 91.3 µM; fluorescence, % of fluorescein: at the top concentration. The source says: U.S. Tox21 Program National Center for Advancing Translational Sciences [NCATS] NIH Chemical Genomics Center [NCGC] U.S. Environmental Protection Agency [EPA] National Institutes of Environmental Health Sciences [NIEHS] National Toxicology Program [NTP] U.S. Food and Drug Administration [FDA] Tox21 Assay Overview: Compound auto fluorescence often interferes with screening of the compound library against various biological targets and signaling pathways. Some of these compounds may have fluorophoric properties. Such properties may interfere with the assay outputs resulting in false positives and/or negatives. To decrease such complications and ensure the compound activities are relevant in terms of biological response, the Tox21 10K compound library was screened for auto fluorescence. From the fluorophores used as reporter signals in our screening assays, the auto fluorescence equivalencies of compounds against three fluorophores have been evaluated: Triamterene, Fluorescein and Rose Bengal sodium for blue, green and red fluorescence, respectively. The fluorescence intensities were measured using Excitation/Emission wavelengths at 405/460nm, 485/535nm and 540/590nm for blue, green and red labels, respectively. This assay includes the green fluorescence data.
Tox21 Assay Protocol Summary: 2,000 HEK293 cells in 5 uL of culture medium containing 10% dialyzed FBS per well were dispensed into black wall/clear bottom 1536-well plates using a Multidrop Combi Dispenser (Thermo Scientific). The assay plates were incubated for 4-5 hr at 37C to allow cell attachment to the well bottom, followed by the transfer of 23 nL compound or DMSO vehicle by a pintool work station (Kalypsys, San Diego, CA). After the assay plates were incubated overnight at 37C and 5% CO2, fluorescence intensities in the assay plates were measured by an Envision (PerkinElmer, Shelton, CT) plate reader using three labels for measuring blue, green and red fluorescence at […] 460, 535 and 590nm respectively.
Take `O=C(c1ccc(O)c(O)c1)c1ccc(O)cc1O`: the “fluorescence, % of fluorescein” value is 0.0185%. Same read-out and setting: the result for `CCCCCCCC/C=C\CCCCCCCCN` reads 0.0163% [at 46 µM]; that for `O=C(/C=C/c1ccccc1)OC/C=C/c1ccccc1`, 0.0188%; that for `O=C(O)c1cccc(C(F)(F)F)c1`, 0.0051%. Turning to `COc1cc(/C=C/c2ccccc2)oc(=O)c1`, the “fluorescence, % of fluorescein” value is 0.027% [at 95.7 µM].

With `O=C(O)[C@H](O)[C@@H](O)[C@H](O[C@@H]1O[C@H](CO)[C@H](O)[C@H](O)[C@H]1O)[C@H](O)CO`, the fluorescence, % of fluorescein is -0.0275% [at 18.6 µM]. The same measure, in the same setting: the result for `Cc1ccc(-c2ccccc2)cc1` reads 0.0188%.

Consider `OC[C@H]1O[C@H](O[C@H]2O[C@H](CO)[C@@H](O)[C@H](O)[C@H]2O)[C@H](O)[C@@H](O)[C@@H]1O`, for which the “fluorescence, % of fluorescein” value was -0.0374%. `O=C1c2ccccc2C(=O)N1SC1CCCCC1`: the Potency result was “inactive”.

`Clc1ccnc(Cl)n1`: the “fluorescence, % of fluorescein” value was -0.0419% [at 95.7 µM]. On the same count and under the same terms, the result for `CC[C@H](C)COC(=O)/C=C/c1ccc(N=Cc2ccc(OC)cc2)cc1` reads 0.0085%; that for `CCCC(=O)OCCc1ccccc1`, -0.136%; that for `OCCN1CCN(CCCN2c3ccccc3Sc3ccc(C(F)(F)F)cc32)CC1`, -0.0286% [at 46 µM]. As for `CC(CCc1ccccc1)NCC(O)c1ccc(O)c(C(N)=O)c1` (stereo not given), the Potency entry was “inactive”. Consider `CC1=CCC(=C(C)C)CC1`, for which the “fluorescence, % of fluorescein” value is -0.0479%. `COc1cc(S(=O)(=O)O)c(C)cc1N=Nc1c(O)ccc2cc(S(=O)(=O)O)ccc12`: the “fluorescence, % of fluorescein” value was -1.87%. For `CC(C)(C)CC(C)(C)c1ccc(Nc2ccc(C(C)(C)CC(C)(C)C)cc2)cc1`, the fluorescence, % of fluorescein was -0.0015% [at 3.72 µM]. Same read-out and setting: the result for `O=C(Nc1ccc2c(O)c(N=Nc3ccc(N=Nc4ccc(S(=O)(=O)O)cc4)cc3)c(S(=O)(=O)O)cc2c1)c1ccccc1` reads -1.42%; that for `CCCCCCCCCCC[C@@H](C[C@@H]1OC(=O)[C@H]1CCCCCC)OC(=O)[C@H](CC(C)C)NC=O`, 0.0087% [at 46 µM]; that for `S=c1nccc[nH]1`, 0.0349%. With `OC/C=C/CO`, the “fluorescence, % of fluorescein” value is -0.0402%. Still for that read-out and setting: the result for `CNc1ccc([N+](=O)[O-])cc1` reads -0.0171%; that for `CC(=O)c1ccc(C(C)=O)cc1`, -0.145% [at 95.7 µM]. Take `CCCCC(CC)COC(=O)CCCCC(=O)OCc1ccccc1` (stereo not given): the “fluorescence, % of fluorescein” value is -0.134%. Turning to `Cc1c(C)c([N+](=O)[O-])c(C(C)(C)C)c([N+](=O)[O-])c1C`, the “fluorescence, % of fluorescein” value was -0.0352%. `Cc1c2ccccc2c(C)c2c1ccc1ccccc12`: the Potency entry was “inactive”. Consider `CC[N+](CC)(CC)CCOc1ccc(/C=C/c2ccccc2)cc1`, for which the Potency result was “inactive”. For the compound `CCCCCCCCCCCCCC[N+](C)(C)C`, the Potency result was “inactive”. For `O=C(O)O`, the fluorescence, % of fluorescein is -0.0067% [at 3.72 µM].

For the compound `C=Cc1ccccc1C=C`, the “fluorescence, % of fluorescein” value was 0.0149% [at 354 µM].

`O[C@@H]([C@H](O)[C@H](O)CBr)[C@H](O)CBr`: the Potency result is “inactive”. `CN1CCN(Cc2cc(-c3ccc4[nH]c(=O)oc4c3)co2)[C@@H](c2ccc(F)cc2)C1`: the “fluorescence, % of fluorescein” value was -0.0102%.

Turning to `O=[N+]([O-])c1ccc(O)cc1C(F)(F)F`, the “fluorescence, % of fluorescein” value is -0.0335%. Same read-out and setting: the result for `O=C(O)c1cc(-c2ccc(F)cc2F)ccc1O` reads 0.0391% [at 18.6 µM]; that for `CCCCOC(=O)CO`, -0.113%; that for `Cc1ccc(C(C)C)cc2c(C)ccc1-2`, 0.128% [at 46 µM]. `CC(C)(C)c1ccc(C(O)CCCN2CCC(C(O)(c3ccccc3)c3ccccc3)CC2)cc1` (stereo not given): the Potency result was “inactive”. With `c1ccc(C(O[C@@H]2CCCN(CCc3ccc4c(c3)OCO4)C2)c2ccccc2)cc1`, the “fluorescence, % of fluorescein” value was 0.115%. Still for that read-out and setting: the result for `C=CCCC(=O)/C=C/C1C(C)=CCCC1(C)C` (stereo not given) reads -0.0699%. On the same count and under the same terms, the result for `CCC(=O)C(=O)CC` reads -0.0797% [at 95.7 µM].
